# Data from PubChem BioAssay.
# Active and inactive are the calls of the source.
# Key:
# [1] = optical density shifts of acrAB sulA E. coli – strain DRC41, OD650, 48 h, E. coli filamentation inducer project, primary screen (AID 1152); conditions: higher = more signal, called active from +8 up or from −8 down;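 further: E. coli MC1000 strain DRC41 lacking acrAB efflux pump and sulA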
# [2] = probe aLefty1 binding on compound microarray – biochemical, small-molecule microarray, 635/667 nm fluorescence, primary screen (AID 1153); conditions: higher = more signal;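 further: score merges spot fluorescence with signal-to-noise ratio from the scanned slide images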
# [3] = plasmodial surface anion channel blockers, osmotic lysis – cell-based, P. falciparum Indochina, OD700, 1 h, primary screen (AID 1154); conditions: P. falciparum Indochina infected RBC osmotic lysis, higher = more signal, called active from +8 up or from −8 down
# [4] = plasmodial surface anion channel blockers, osmotic lysis – cell-based, P. falciparum Indochina, OD700, 2 h, primary screen (AID 1155);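 further: lysis reports solute entry through the parasite surface anion channel PSAC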; conditions: P. falciparum Indochina infected erythrocytes, higher = more signal, called active from +8 up or from −8 down
# [5] = changes in parasitized red cell lysis, either direction – P. falciparum Indochina, OD700, 3 h, PSAC antagonist project, primary screen (AID 1156); conditions: P. falciparum-infected erythrocytes, osmotic lysis, higher = more signal, called active from +8 up or from −8 down
# [6] = plasmodial surface anion channel blockers, osmotic lysis – cell-based, P. falciparum Indochina, OD700, 18 h, primary screen (AID 1157); conditions: P. falciparum Indochina infected erythrocytes, osmotic lysis OD700, 18 h; higher = more signal, called active from +8 up or from −8 down
# [7] = S6 kinase pathway phospho-S6 level changes – cell-based, A549, cytoblot, luminescence, serum-stimulated, primary screen (AID 1158); conditions: 5 h, higher = more signal;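 further: serum-stimulated A549 lung adenocarcinoma cells; signal is phosphorylated S6 detected by cytoblot immunostaining with HRP secondary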
# [8] = biological target: NADPH oxidase 2 (Homo sapiens) (UniProt P04839); test: compounds shifting NOX2 Amplex Red fluorescence – cell-based, HEK293-NOX2, PMA-stimulated, NOX inhibitor project, primary screen (AID 1159); conditions: 45 min, higher = more signal, called active from +8 up or from −8 down; further: test concentration not given here
# [9] = biological target: NADPH oxidase 4 (Homo sapiens) (UniProt Q9NPH5); test: compounds shifting NOX4 Amplex Red fluorescence – cell-based, HEK293-NOX4, tetracycline-induced, NOX inhibitor project, primary screen (AID 1160); conditions: HEK293-NOX4, Amplex Red H2O2 fluorescence, 45 min; higher = more signal, called active from +8 up or from −8 down
# [10] = biological target: NADPH oxidase 5 (Homo sapiens) (UniProt Q96PH1); test: compounds shifting NOX5 Amplex Red fluorescence – cell-based, HEK293-NOX5, NOX inhibitor project, primary screen (AID 1161); conditions: HEK293-NOX5, ionomycin, 45 min, higher = more signal
# [11] = compound effects on lung adenocarcinoma cell viability – A549, calcein-AM fluorescence, 48 h, basal, profiling panel (AID 1162); conditions: higher = more signal; further: test concentration not given here
# [12] = compound effects on differentiated 3T3-L1 adipocyte viability – cell-based, 3T3-L1 adipocytes, calcein-AM fluorescence, 48 h, basal, profiling panel (AID 1163); conditions: 3T3-L1 adipocytes viability, higher = more signal; further: test concentration not given here
# [13] = compound effects on hepatocellular carcinoma cell viability – HepG2, calcein-AM fluorescence, 48 h, basal, profiling panel (AID 1164); conditions: higher = more signal; further: test concentration not given here
# [14] = compound effects on multiple myeloma cell viability – MM1S, calcein-AM fluorescence, 48 h, basal, profiling panel (AID 1165); conditions: higher = more signal; further: test concentration not given here
# [15] = calcein-AM signal in unstimulated myeloma cells – cell-based, calcein-AM fluorescence, 48 h, PK04 Diversity Set, profiling panel (AID 1166); conditions: RPMI8226 myeloma viability, higher = more signal;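 further: cells grown under basal conditions without added stimulus; test concentration not given here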
# [16] = JC-1 mitochondrial signal, unstimulated HepG2 cells – cell-based, JC-1 fluorescence, 24 h, 100 nL compound, profiling panel (AID 1167); conditions: HepG2 mitochondrial potential, higher = more signal; further: test concentration not given here
# [17] = JC-1 mitochondrial signal, unstimulated adipocytes – cell-based, JC-1 fluorescence, 3T3-L1 adipocytes, 24 h, 100 nL compound, profiling panel (AID 1168); conditions: JC-1 mitochondrial fluorescence, higher = more signal, called active from +8 up or from −8 down; further: test concentration not given here
# [18] = JC-1 mitochondrial signal, unstimulated myeloma cells – cell-based, JC-1 fluorescence, RPMI8226, 24 h, 100 nL compound, profiling panel (AID 1169); conditions: JC-1 mitochondrial potential fluorescence, higher = more signal; further: test concentration not given here
# [19] = JC-1 mitochondrial signal, unstimulated MM1S myeloma – cell-based, JC-1 fluorescence, 24 h, 100 nL compound, profiling panel (AID 1170); conditions: MM1S mitochondrial potential, higher = more signal; further: test concentration not given here
# [20] = resazurin metabolic signal in A549 cells – cell-based, resazurin fluorescence, 24 h, PK04 Diversity Set, profiling panel (AID 1171); conditions: A549 viability, higher = more signal, called active from +8 up or from −8 down; further: test concentration not given here
# Chain of NADPH oxidase 4 (Homo sapiens) (Q9NPH5 whole entry, looked up): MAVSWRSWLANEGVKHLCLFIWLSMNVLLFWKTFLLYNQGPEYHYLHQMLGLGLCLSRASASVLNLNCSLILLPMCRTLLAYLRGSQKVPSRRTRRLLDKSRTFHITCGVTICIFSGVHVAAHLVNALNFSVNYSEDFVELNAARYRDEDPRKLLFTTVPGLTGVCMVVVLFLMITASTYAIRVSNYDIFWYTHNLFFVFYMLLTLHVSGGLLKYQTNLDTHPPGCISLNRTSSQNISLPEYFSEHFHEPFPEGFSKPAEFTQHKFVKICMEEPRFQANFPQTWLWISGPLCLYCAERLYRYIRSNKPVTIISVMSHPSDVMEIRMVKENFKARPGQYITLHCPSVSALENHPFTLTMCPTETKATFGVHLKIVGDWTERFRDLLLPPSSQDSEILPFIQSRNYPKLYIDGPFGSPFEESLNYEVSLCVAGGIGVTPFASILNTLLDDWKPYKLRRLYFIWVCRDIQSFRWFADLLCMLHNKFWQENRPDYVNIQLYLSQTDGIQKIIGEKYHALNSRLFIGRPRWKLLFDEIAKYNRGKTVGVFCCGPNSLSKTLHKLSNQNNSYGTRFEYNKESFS
# Chain of NADPH oxidase 2 (Homo sapiens) (P04839 whole entry, looked up): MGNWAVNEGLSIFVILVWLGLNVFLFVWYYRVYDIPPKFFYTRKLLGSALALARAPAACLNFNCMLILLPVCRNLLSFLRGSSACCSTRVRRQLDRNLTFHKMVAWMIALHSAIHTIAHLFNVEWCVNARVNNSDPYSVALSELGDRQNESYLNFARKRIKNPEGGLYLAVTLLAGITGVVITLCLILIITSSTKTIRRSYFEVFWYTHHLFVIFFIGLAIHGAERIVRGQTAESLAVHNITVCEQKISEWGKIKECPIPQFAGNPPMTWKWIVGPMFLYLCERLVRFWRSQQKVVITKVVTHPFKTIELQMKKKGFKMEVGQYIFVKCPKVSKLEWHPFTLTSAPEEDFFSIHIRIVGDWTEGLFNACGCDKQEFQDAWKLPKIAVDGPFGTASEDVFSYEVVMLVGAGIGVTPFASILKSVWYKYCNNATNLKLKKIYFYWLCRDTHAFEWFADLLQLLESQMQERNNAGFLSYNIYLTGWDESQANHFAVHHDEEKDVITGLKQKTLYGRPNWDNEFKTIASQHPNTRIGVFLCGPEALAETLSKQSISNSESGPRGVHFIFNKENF
# Chain of NADPH oxidase 5 (Homo sapiens) (Q96PH1 whole entry, looked up): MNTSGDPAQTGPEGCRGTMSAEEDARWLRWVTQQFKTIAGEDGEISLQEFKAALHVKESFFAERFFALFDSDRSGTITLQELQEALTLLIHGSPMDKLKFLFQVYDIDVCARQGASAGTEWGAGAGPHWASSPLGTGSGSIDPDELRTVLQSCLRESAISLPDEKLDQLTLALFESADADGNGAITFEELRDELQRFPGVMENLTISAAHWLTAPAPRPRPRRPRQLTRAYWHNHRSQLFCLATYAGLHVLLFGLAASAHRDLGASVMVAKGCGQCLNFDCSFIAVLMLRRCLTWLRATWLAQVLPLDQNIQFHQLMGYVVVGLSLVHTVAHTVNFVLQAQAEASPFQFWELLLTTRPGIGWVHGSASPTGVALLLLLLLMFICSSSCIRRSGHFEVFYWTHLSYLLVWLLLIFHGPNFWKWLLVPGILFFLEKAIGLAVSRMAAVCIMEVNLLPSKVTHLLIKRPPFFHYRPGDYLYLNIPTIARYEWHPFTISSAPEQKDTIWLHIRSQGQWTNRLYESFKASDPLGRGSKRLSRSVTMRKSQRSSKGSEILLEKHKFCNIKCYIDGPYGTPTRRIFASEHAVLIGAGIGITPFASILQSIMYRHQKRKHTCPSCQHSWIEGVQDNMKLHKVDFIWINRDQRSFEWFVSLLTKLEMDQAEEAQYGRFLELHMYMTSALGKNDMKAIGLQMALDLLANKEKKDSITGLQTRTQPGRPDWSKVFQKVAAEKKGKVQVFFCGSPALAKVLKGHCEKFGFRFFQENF
Structure (SMILES),z-score [1],composite z-score [2],z-score [3],z-score [4],z-score [5],z-score [6],z-score [7],z-score [8],z-score [9],z-score [10],z-score [11],z-score [12],z-score [13],z-score [14],z-score [15],z-score [16],z-score [17],z-score [18],z-score [19],z-score [20]
CN1C(=O)C2C=CC(C(O)C(C)(C)C)N(Nc3ccccc3)C2C1=O (stereo not given),-1.06 (inactive),-0.0838,0.931 (inactive),1.05 (inactive),0.156 (inactive),1.12 (inactive),-1.04,-1.09 (inactive),-3.48 (inactive),-1.54,-0.398,-1.31,0.19,0.235,-1.08,-1.16,-0.398 (inactive),-0.476,-0.178,-0.463 (inactive)
CC(C)[C@H]1COC(=O)N1C(=O)[C@H]1[C@@H](c2ccccc2)N(c2ccccc2)O[C@@H]1C,1.46 (inactive),-0.147,0.744 (inactive),0.233 (inactive),-0.648 (inactive),0.206 (inactive),0.958,-0.515 (inactive),-0.138 (inactive),-2.5,0.198,0.343,0.612,-0.357,0.133,0.941,0.997 (inactive),-0.361,-1.46,1.72 (inactive)
CCOC1=C2C(c3ccc(C)cc3)N(S(=O)(=O)c3ccc(C)cc3)CC2n2c(=O)n(-c3ccccc3)c(=O)n2C1 (stereo not given),-0.346 (inactive),0.175,1.08 (inactive),1.32 (inactive),0.458 (inactive),0.807 (inactive),-0.0263,1.22 (inactive),0.965 (inactive),0.536,-0.943,-0.334,-0.422,-0.255,-0.546,1.53,0.497 (inactive),0.709,-1.03,-0.629 (inactive)
CO[C@H]1O[C@H](CO)[C@@H](OC(=O)Nc2ccc3c(c2)OCO3)[C@H](OC(=O)Nc2ccc3c(c2)OCO3)[C@H]1OC(=O)Nc1ccc2c(c1)OCO2,0.164 (inactive),0.457,6.86 (inactive),1.04 (inactive),0.608 (inactive),0.519 (inactive),-0.489,-1.44 (inactive),-0.847 (inactive),-1.69,-0.689,-0.121,-1.09,-1.57,-0.566,0.328,0.374 (inactive),0.0119,0.961,0.38 (inactive)
O=c1cccc(-c2ccccc2)o1,-0.766 (inactive),-0.0099,3.18 (inactive),0.578 (inactive),-0.891 (inactive),0.611 (inactive),-0.548,0.227 (inactive),-1.81 (inactive),-0.322,-1.18,0.0455,-0.738,-1.11,-0.664,-1.05,0.221 (inactive),0.826,-0.435,0.299 (inactive)
Cc1ccc([C@H]2C(C(=O)O)=C[C@@H](C(C)C)N2S(=O)(=O)c2ccc(C)cc2)cc1,-1.01 (inactive),0.121,0.297 (inactive),0.711 (inactive),-0.539 (inactive),0.734 (inactive),-0.365,0.79 (inactive),-1.06 (inactive),-0.32,-0.828,-0.762,-0.639,0.0411,-1.48,-0.713,-0.385 (inactive),0.59,-0.809,-0.194 (inactive)
COCCn1c(C(=O)N2CCCC2)cc2c1C[C@H]1CN(C(=O)c3ccccc3)[C@@](Cc3ccc(OC)cc3)(C(=O)OC)[C@@H]21,0.223 (inactive),1.15,2.9 (inactive),-0.51 (inactive),-0.778 (inactive),-1.96 (inactive),2.69,0.121 (inactive),0.435 (inactive),-4.54,0.476,0.238,1.35,0.776,0.426,2.71,0.0944 (inactive),0.00347,-0.828,-0.253 (inactive)
C=C(C(=O)CC[C@@H](OC(=O)c1cccnc1)c1ccc(CO)o1)C(C)C,-0.766 (inactive),0.329,1.42 (inactive),0.0559 (inactive),0.375 (inactive),0.209 (inactive),-0.211,1.22 (inactive),-0.133 (inactive),0.337,-0.628,0.153,-0.545,-1.06,-0.56,-1.3,0.0907 (inactive),0.283,0.48,-0.297 (inactive)
